Common to all, as to experiment: NCI-60 one-dose screen, 48 h (100 = growth as untreated, 0 = no growth, -100 = all killed)
Settings in all cases: 10 µM unless noted

In assay [1] the test system is DU-145 prostate.
The test system of assay [2] is MALME-3M melanoma.
Assay [3] has as its system MDA-MB-231 breast.
Assay [4] deals with RXF 393 renal.
The subject of assay [5] is SF-268 CNS.
Assay [6] deals with SF-295 CNS.
The subject of assay [7] is SF-539 CNS.
The subject of assay [8] is UACC-257 melanoma.
The subject of assay [9] is M14 melanoma.
The test system of assay [10] is HCT-15 colon.
The subject of assay [11] is HT29 colon.
In assay [12] the test system is SNB-75 CNS.
Assay [13] relates to SNB-19 CNS.
Assay [14] relates to U251 CNS.
For assay [15], the system named is SK-MEL-5 melanoma.
The subject of assay [16] is UACC-62 melanoma.
Assay [17] concerns LOX IMVI melanoma.
Assay [18] concerns SK-MEL-28 melanoma.
In assay [19] the test system is PC-3 prostate.

Compounds without any hit were thinned out: in the full panel of roughly 83,000, 20% have a hit.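 Assay: single dose, 48 h. Readout: percent growth (0 = no net growth; negative = cell death). Active: <10.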 Values without a mark were called inactive. Active and inactive are the calls of the source.

Turning to `CCn1cc(/C=C2\Oc3cc(OCC#N)ccc3C2=O)c2cc(OC)ccc21`, the growth was 20.4% in [1]; 93.4% in assay [2]; 45.2% in assay [3]; -11.3% (active) in [4]; 55.9% in assay [5]; 16.7% in [6]. In addition, the growth in [7] was 3.56% (active); in [8], 65.1%; in assay [9] it was 22.8%; in assay [10], 21.5%; in assay [11], 5.44% (active); in assay [12], 19.1%. The growth in assay [13] was 29.8%; in assay [14], 24.2%; in assay [15] it was 24.6%; in assay [16], 44.6%; in assay [17], 33.1%; in assay [18] it was 70.5%.

For the molecule `O=C(Cn1c2ccccc2c2ccncc21)N/N=C/c1c[nH]c2ccccc12`, the growth in assay [1] was 53.5%; in assay [2], 43.7%; in assay [3], 19.6%; in assay [4], 49.2%; in assay [5] it was 71.4%; in assay [6] it was 87.5%. Moreover, the growth was 86.4% in assay [7]; 88.3% in assay [8]; 68.2% in assay [9]; 93.4% in assay [10]; 44.2% in assay [11]; 31% in [12]. Further, the growth in assay [13] was 53.4%; in assay [14] it was 19.7%; in assay [19], 78.8%; in assay [15] it was 4.85% (active); in assay [16], 21.2%; in assay [17], 33.3%. Also, the growth in assay [18] was 56.5%.

Consider `CC(C)(C)OC(=O)N1CCN(CCn2cc(C(F)(F)F)c3c(Cl)ncnc32)CC1`, for which the growth in assay [1] was 39.8%; in [2], 112%; in assay [3] it was 57.9%; in [4], 47%; in assay [5], 69.5%; in assay [6] it was 99.6%. The growth in assay [7] was 97.3%; in assay [8], 85.4%; in assay [9], 14%; in [10], 10.9%; in assay [11] it was 23.5%; in assay [12], 111%. The growth was 37.3% in assay [13]; 8.61% (active) in assay [19]; 80% in assay [15]; 55.4% in assay [16]; -81% (active) in [17]; 52.8% in assay [18].

Take `O=C(Cn1c2ccccc2c2ccncc21)N/N=C/c1cc(O)c(O)c(O)c1`: the growth is 104% in assay [1]; 112% in assay [2]; 101% in assay [3]; 97.7% in assay [4]; 98.1% in [5]; 110% in [6]. The growth is 93.1% in assay [7]; 98.8% in [8]; 110% in [9]; 105% in assay [10]; 103% in assay [11]; 115% in assay [12]. For the same molecule, the growth in assay [13] was 93.9%; in assay [14], 101%; in [19], 102%; in [16], 103%; in assay [17], 96.9%; in assay [18] it was 108%.

Turning to `C=C1C(=O)O[C@H]2[C@H]1CC/C(COC(=O)c1ccc(C#N)cc1)=C\CC[C@@]1(C)O[C@@H]21`, the growth in [1] was 18.4%; in assay [2] it was -22.4% (active); in [3], 2.94% (active); in assay [4], -47.7% (active); in assay [5], 56.8%; in [6] it was 73.3%. The growth is -32.3% (active) in assay [7]; 52.2% in assay [8]; 15.6% in assay [9]; -7.25% (active) in [10]; -4.64% (active) in [11]; 77.3% in [12]. For the same molecule, the growth in assay [13] is 47.7%; in assay [14] it was 40.6%; in assay [19] it was 50.6%; in assay [15], 42.9%; in [16] it was -25.2% (active); in assay [17] it was -81.4% (active). For the same molecule, the growth in [18] is 3.18% (active).

For `OCc1cnccc1NC12CC3CC(CC(C3)C1)C2`, the growth in assay [1] was 104%; in assay [2], 99.4%; in [3] it was 97.6%; in assay [4] it was 99.9%; in assay [5] it was 98.3%; in [6], 102%. Moreover, the growth was 108% in assay [7]; 90% in assay [8]; 100% in assay [9]; 103% in [10]; 88.7% in assay [11]; 105% in assay [12]. The growth in assay [13] is 101%; in assay [14], 98.9%; in [19] it was 102%; in [15], 98.3%; in [16], 104%; in assay [17] it was 96.7%. The growth in assay [18] was 105%.

Values taken from PubChem BioAssay (NCI).
